Experimental data: article PMC4336329 (PLoS ONE, 2015)
The campaign covered roughly 310,000 compounds. About 14,000 (4.5%) showed an effect of 50% or more. The effect is printed as a negative number. This is one part of a sample in which strong results are shown more often than they occur.

The molecules below were run against human ether-à-go-go-related gene (hERG) potassium channel (human, UniProt Q12809) (assay: primary screen, population patch clamp on CHO cells stably expressing hERG; higher = less effect of the substance).
human ether-à-go-go-related gene (hERG) potassium channel, sequence (Q12809 whole entry, looked up): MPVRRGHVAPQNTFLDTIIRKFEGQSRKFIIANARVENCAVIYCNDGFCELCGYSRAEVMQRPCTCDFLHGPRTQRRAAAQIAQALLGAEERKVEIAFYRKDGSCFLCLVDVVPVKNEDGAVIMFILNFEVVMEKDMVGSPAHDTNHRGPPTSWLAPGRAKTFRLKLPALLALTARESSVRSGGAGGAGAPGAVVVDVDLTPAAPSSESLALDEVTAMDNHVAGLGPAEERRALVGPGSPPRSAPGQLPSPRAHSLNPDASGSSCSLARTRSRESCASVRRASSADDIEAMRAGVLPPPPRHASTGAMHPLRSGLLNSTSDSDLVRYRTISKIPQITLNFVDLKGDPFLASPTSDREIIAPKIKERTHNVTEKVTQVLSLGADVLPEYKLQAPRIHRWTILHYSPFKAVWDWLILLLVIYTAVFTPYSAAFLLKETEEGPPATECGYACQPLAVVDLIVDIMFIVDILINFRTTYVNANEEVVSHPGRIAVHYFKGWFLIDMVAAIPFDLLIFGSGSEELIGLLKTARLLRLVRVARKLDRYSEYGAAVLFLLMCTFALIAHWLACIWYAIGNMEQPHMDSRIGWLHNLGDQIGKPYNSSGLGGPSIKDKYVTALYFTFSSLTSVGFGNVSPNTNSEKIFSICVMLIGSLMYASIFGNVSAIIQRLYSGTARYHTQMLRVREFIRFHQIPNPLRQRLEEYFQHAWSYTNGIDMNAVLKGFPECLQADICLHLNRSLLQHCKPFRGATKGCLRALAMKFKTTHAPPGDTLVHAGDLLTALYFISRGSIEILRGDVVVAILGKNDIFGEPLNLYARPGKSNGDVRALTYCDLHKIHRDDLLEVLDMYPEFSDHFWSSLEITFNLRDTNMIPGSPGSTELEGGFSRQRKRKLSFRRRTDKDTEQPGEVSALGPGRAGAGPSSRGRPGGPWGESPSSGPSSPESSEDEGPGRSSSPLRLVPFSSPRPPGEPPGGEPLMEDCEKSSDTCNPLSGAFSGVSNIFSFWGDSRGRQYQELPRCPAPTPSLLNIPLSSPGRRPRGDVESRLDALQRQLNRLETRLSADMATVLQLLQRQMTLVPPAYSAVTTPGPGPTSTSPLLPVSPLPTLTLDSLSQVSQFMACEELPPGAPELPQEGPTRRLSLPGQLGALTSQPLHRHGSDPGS
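Also: peak tail current of the secondary pulse compared with the same well before compound.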

Row | Structure (SMILES) | hERG current change (%, negative = inhibition) at 10uM
1 | CC12CCC(=O)N1C(C(=O)OCc1c(Cl)cccc1Cl)CS2 (stereo not drawn) | -4.54%
2 | Cc1cc(C)nc(SCc2ccc(C(=O)N/N=C/c3cccnc3)cc2)n1 | -17.3%
3 | CN(C)C(CNS(=O)(=O)c1ccc(Br)cc1)c1cccnc1 (stereo not drawn) | -11.3%
4 | CC(C)=CCCC1=CCC(/C(C)=N/NC(N)=O)CC1 (stereo not drawn) | -53.7%
5 | O=C(c1cc2nc(-c3ccccc3)cc(C(F)(F)F)n2n1)N1CCOCC1 | -29.3%
6 | Cn1c(=Nc2ccc(N3CCOCC3)cc2)ccc2ccccc21 | -47.5%
7 | CCOc1ccc2[nH]c(C)c(CN3CCCCC3)c(=O)c2c1 | -13.1%
8 | CCCCCCN1C=CC=C/C1=C/C=C(C#N)C#N | -76.5%
9 | CCOc1ccc(S(=O)(=O)NCCC(=O)OCC(=O)Nc2cc(C)on2)cc1 | -44.1%
10 | O=C(c1cc(-c2ccc(Cl)cc2)n[nH]1)N1CCN(C(=O)c2ccco2)CC1 | -68.9%
11 | COc1ccc(CNC(=O)C(C)c2ccc([N+](=O)[O-])cc2)cc1 (stereo not drawn) | -21.2%
12 | CN1CCN(C(=O)/C=C\c2ccc(Cl)cc2)CC1 | -41%
13 | NC(=O)NC(=O)CN1C(=O)NC(c2ccccc2)(c2ccccc2)C1=O | 4.8%
14 | COc1ccc(-c2csc(N(CCCN(C)C)C(=O)c3ccc(C)cc3)n2)cc1.Cl | -68.2%
15 | C=CCC1C=CCC(CC=C)N1C(=O)c1ccccc1[N+](=O)[O-] (stereo not drawn) | -3.17%
16 | NC(=S)N/N=C/c1c[nH]c2ccc(OCc3ccccc3)cc12 | 6.65%
17 | CCOC(=O)C1=C(N)N2C(=O)C(C)SC2=C(C(=O)OCC)C1c1cc(OC)c(OC)c(OC)c1 (stereo not drawn) | 1.27%
18 | CN1CCN(CCOCCOc2c(Cl)cc(Cl)cc2Cl)CC1.O=C(O)C(=O)O | -26.9%
19 | Cc1ccc(OCC(O)Cn2c(=N)n(CCN3CCOCC3)c3ccccc32)cc1.Cl (stereo not drawn) | -43.6%
20 | CCc1nnc(NC(=O)CSc2nnc(-c3ccco3)n2CCOC)s1 | 9.29%
21 | N#Cc1nc(COc2cccc(Cl)c2)oc1N1CCN(c2ccccc2)CC1 | -4.18%
22 | CCOC(=O)c1ccc(NC(=O)c2nn(CC)cc2Br)cc1 | 5.3%
23 | COCCNC(=O)CNC(=S)N(CCCN1CCOCC1)Cc1cccs1 | 14.1%

Row | Structure (SMILES) | hERG current change (%, negative = inhibition) at 10uM
24 | COC(=O)C(NC(=O)c1ccc(OC)cc1)(Nc1ncc(S(=O)(=O)c2ccc([N+](=O)[O-])cc2)s1)C(F)(F)F (stereo not drawn) | -5.41%
25 | CN(C)CCn1c(C(=O)Nc2ccccc2)cc2ccccc21.Cl | -58.9%
26 | c1cncc(-c2noc(C34CC5CC(CC(C5)C3)C4)n2)c1 | -0.918%
27 | COc1cccc(Nc2nc(-c3sc(N)nc3C)cs2)c1 | -18.2%
28 | CCOC(=O)C1(CCOC)CCN(Cc2cc3ccccc3s2)CC1 | -22.5%
29 | COc1ccc(F)cc1C(=O)C1CCCN(Cc2cn(C)c3ccccc23)C1 (stereo not drawn) | -39.5%
30 | C=CCn1c(SCC(=O)N2CCN(c3ccccc3)CC2)nc2c([nH]c3ccccc32)c1=O | 13.3%
31 | O=C(Nc1ccccc1)NC1CCCCNC1=O (stereo not drawn) | 21.4%
32 | COc1cc(C(=O)N/N=C/c2cc([N+](=O)[O-])cs2)cc(OC)c1OC | -8.26%
33 | c1ccc(C2c3[nH]c4ccccc4c3CCN2Cc2cccn2-c2ccccn2)nc1 (stereo not drawn) | -70.5%
34 | CC(=O)NC12CC3CC(C)(C1)CC(NC(C)=O)(C3)C2 | -11.4%
35 | COc1ccc(/C=C/C(=O)N2CCC(c3ccccc3)C2)cc1 (stereo not drawn) | -47.4%
36 | CCN1CCN(c2cc(C)c3cc(NC(=O)c4ccc(Br)o4)ccc3n2)CC1 | -56%
37 | CCn1cc(C(=O)NCCCN2CCN(C)CC2)c(=O)c2cc(S(=O)(=O)N3CCc4ccccc4C3)ccc21 | -20.4%
38 | Cc1cc2c(C)nc(N/N=C/c3ccc([N+](=O)[O-])cc3)nc2o1 | -16.2%
39 | CCOC(=O)c1[nH]c2ccc(Br)cc2c1NC(=O)CCN1CCCC(C)C1 (stereo not drawn) | -73.1%
40 | COCCCNc1nc(-c2ccncc2)nc2ccccc12 | -15.5%
41 | COc1cccc2[nH]c3c(N4CCN(Cc5ccc6c(c5)OCO6)CC4)ncnc3c12 | -17.3%
42 | CC(=O)N1CCc2cc(S(=O)(=O)CCC(=O)NCc3ccc(F)cc3)ccc21 | -13.8%
43 | COc1ccccc1CNC(=O)Cn1cc([N+](=O)[O-])ccc1=O | 15.2%
44 | CCC(=O)OC1(Cc2ccc(CC)cc2)CC(C)N(C)CC1C.Cl (stereo not drawn) | -59.4%
45 | CN(C)CC#CCC(O)(c1ccccc1)c1ccccc1 | -2.15%
